# In the supplement of paper PMC10127200:
# Counter-ions that a name gives are not always drawn.
# Assays:
# Assay in all cases: Euclidean distance of Cell Painting phenotypic profile (signed KS, 77 features) to DMSO centroid (dimensionless distance); 5 or 10 uM (library dependent); higher = stronger phenotypic change vs DMSO (phenoactivity)
# Conditions in all cases: 48 h
# 786-O = system: 786-O
# Procedure, shortened: (§1)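 Stained cells were imaged confocally at 20X with 9 fields per well, after 48 h of exposure to library compounds at 10 or 5 uM (set by library; 0.1% DMSO final). The cells were five cancer lines and a healthy fibroblast line. From the images, Harmony extracted 77 features, each expressed as a signed Kolmogorov-Smirnov statistic relative to same-plate vehicle wells. Phenoactivity is measured as Euclidean distance to the median vehicle profile, using plate-position-corrected, correlation-weighted profiles averaged across replicates at the top dose.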
# A549 = system: A549
# Procedure, shortened: as §1
# DU145 = system: DU145
# Procedure, shortened: as §1
# FB = system: FB
# Procedure, shortened: as §1
# HEPG2 = system: HEPG2
# Procedure, shortened: as §1
# OVCAR4 = system: OVCAR4
# Procedure, shortened: as §1
SMILES,Euclidean distance (786-O),Euclidean distance (A549),Euclidean distance (DU145),Euclidean distance (FB),Euclidean distance (HEPG2),Euclidean distance (OVCAR4)
O=C(O)CCCCCCCC(=O)O [Azelaic acid],0.8,1.26,0.798,0.728,0.834,0.801
C#CCN[C@@H]1CCc2ccccc21 [Rasagiline Mesylate],1.19,0.608,0.782,0.686,1.01,1.18
FC(F)(F)c1ccc(CNc2ccc(Cc3c[nH]c4ncc(Cl)cc34)cn2)cn1 [Pexidartinib (PLX3397)],1.31,1.41,1.04,1.53,2.18,1
O=c1c(O)c(-c2ccc(O)c(O)c2)oc2cc(O)cc(O)c12 [Quercetin Dihydrate],0.703,1.01,0.731,0.799,0.874,0.868
Cc1nc(Nc2ccc(F)cc2)nc(N2CCc3ccccc3C2C)c1C (configuration not stated) [Revaprazan Hydrochloride],1.38,1.19,1.06,1.28,1.21,1.13
CCN(CC)C(=O)[C@@]1(c2ccccc2)C[C@H]1CN [Levomilnacipran Hydrochloride],0.986,0.786,1.17,1.23,0.649,0.997
NC(=O)N[C@@H](CCC(=O)O)C(=O)O [Carglumic Acid],1.22,0.653,0.949,1.06,0.389,0.68
CC(N)C12CC3CC(CC(C3)C1)C2 (configuration not stated) [Rimantadine Hydrochloride],1.07,0.924,0.781,1.07,0.658,1.17
CCOCc1nc2c(N)nc3ccccc3c2n1CC(C)(C)O [Resiquimod],1.35,1.05,1.47,0.954,0.587,1.19
C[C@]12CCCN1CC1=NNC(=O)c3cc(F)cc4[nH]c2c1c34 [Pamiparib (BGB-290)],1.52,1.68,1.44,1.48,2.36,1.71
CC(=O)OCC(=O)[C@@]1(O)CC[C@H]2[C@@H]3CCC4=CC(=O)CC[C@]4(C)[C@H]3C(=O)C[C@@]21C [Cortisone acetate],1.03,0.746,1.1,1.06,0.755,1.67
CN(C)CCOc1ccc(-c2nc(-c3ccncc3)c(-c3ccc4c(c3)CC/C4=N\O)[nH]2)cc1,1.49,1.63,2.08,2.65,4.66,2.22
CC(C)(C)NCC(O)COc1cccc2c1CC(O)C(O)C2 (configuration not stated) [Nadolol],0.954,1.38,1.88,0.792,0.849,1.11
O=c1c(O[C@@H]2O[C@H](CO)[C@@H](O)[C@H](O)[C@H]2O)c(-c2ccc(O)c(O)c2)oc2cc(O)cc(O)c12 [Isoquercitrin],0.868,0.899,0.931,0.989,0.812,1.03
Cc1ccc(Nc2nccc(N(C)c3ccc4c(C)n(C)nc4c3)n2)cc1S(N)(=O)=O [Pazopanib],2.13,1.89,2.31,2.44,1.94,1.78
COc1ccc(Cn2ccc3ccc(C(=O)NO)cc32)cc1,1.83,1.18,1.25,2.16,1.5,0.415
C[C@H]1O[C@@H](O[C@H]2CC[C@@]3(C)[C@@H](CC[C@]4(C)[C@@H]3C=C[C@]35OC[C@@]6(CCC(C)(C)C[C@H]63)[C@H](O)C[C@]54C)[C@]2(C)CO)[C@H](O)[C@@H](O[C@@H]2O[C@H](CO)[C@@H](O)[C@H](O)[C@H]2O)[C@H]1O [Saikosaponin D],2.45,2.4,5.79,1.95,4.11,2.92
c1ccc(CN(CC2=NCCN2)c2ccccc2)cc1 [Antazoline HCl],1.19,0.647,0.893,1.02,0.685,1.02
CNC(=O)c1nn(C)c2c1C(C)(C)Cc1cnc(Nc3ccc(N4CCN(C)CC4)cc3)nc1-2,2.4,3.03,2.9,3.36,2.65,2.9
CN1[C@@H]2CC[C@H]1C[C@@H](OC(c1ccccc1)c1ccccc1)C2 [Benztropine mesylate],1.38,0.973,1.51,1.56,1.19,1.21
O=C1C(=O)N(Cc2ccc(Cl)c(Cl)c2)c2ccccc21 [Apoptosis Activator 2],1.05,1.36,1.29,1.07,0.54,1.11
O=C(O)C1=CO[C@@H](O[C@@H]2O[C@H](CO)[C@@H](O)[C@H](O)[C@H]2O)[C@@H]2C(CO)=CC[C@H]12 [Geniposidic acid],0.817,0.758,0.684,0.819,0.985,0.756
